Reference: PubChem BioAssay AID2314 (National Center for Advancing Translational Sciences (NCATS), 2010)
About 37,000 (12%) of roughly 300,000 compounds were called active. This excerpt belongs to a sample that is enriched for actives. Unmarked numbers belong to inactive results. Rule as the data show it: active = max response mostly above about 13% (no sharp cut-off); inactive = mostly below about 14%.

Test: Cycloheximide Counterscreen for Small Molecule Inhibitors of Shiga Toxin; also: read at 38.3 µM for the half of the compounds with a filed dose; 0% is about no effect
Details: cell reporter, cycloheximide protein synthesis inhibition counterscreen; hits give high values

Row | SMILES | max response
1 | Cc1ccc(C(=O)NC(=S)NCCN2CCOCC2)cc1 | 31.2% (active)
2 | COc1cccc2sc(N(CCCN(C)C)C(=O)C(c3ccccc3)c3ccccc3)nc12 | -11.2%
3 | CCOc1ccccc1Nc1ccc(C(=O)O)cc1[N+](=O)[O-] | -4.22%
4 | CC1(C)C=C2[C@H]3CC[C@@H]4[C@@]5(C)CCC(=O)C(C)(C)[C@@H]5CC[C@@]4(C)[C@]3(C)CC[C@@]2(C(=O)O)CC1 | 4.36%
5 | O=C(O)CCC(=O)Nc1ccc(N2CCOCC2)cc1 | -3.84%
6 | Cc1cccc(C)c1NC(=O)C(Cl)C(=O)c1ccccc1 (stereo not given) | -3.97%
7 | COc1ccc(C(=O)c2c(C)c(CCC#N)n3ccccc23)c(OC)c1 | -1.97%
8 | COc1ccc(-c2c3c(=O)n(C)c(=O)n(C)c3cn2-c2cccc(OC)c2)cc1 | 0.846%
9 | c1ccc(-c2nnc(SCc3nc4ccccc4[nH]3)o2)cc1 | 10.9%
10 | COc1ccccc1CNS(=O)(=O)c1ccc2c(c1)NC(=O)CS2 | 30.5%
11 | Cc1c(C(=O)N2CCCc3ccccc32)sc2nc(-c3ccccc3)cn12 | 7.76% (active)
12 | Cc1ccc(OCC(=O)Nc2ccc(N3CCN(C(=O)c4ccco4)CC3)cc2)c(C)c1 | -1.02%
13 | COc1ccccc1C(=O)Nc1cccc(C(=O)N2CCOCC2)c1 | -2.39%
14 | O=C(Nc1ccc(F)cc1)c1cc2c(s1)CCCC2 | 34.8% (active)
15 | O=C(CN1C(=O)COc2ccc(Cl)cc21)Nc1ccc(N2CCOCC2)cc1 | 1.87%
16 | Nc1nnc(SCC(=O)Nc2ccc3nc(SCC(=O)Nc4ccccc4)sc3c2)s1 | 33.9% (active)
17 | CN(CC1CCCO1)S(=O)(=O)c1ccc(C(=O)Nc2ccc(F)cc2)cc1 (stereo not given) | 3.84%
18 | COc1cc(/C=C2\CCCc3c2nc2ccccc2c3C(=O)O)cc(Cl)c1O | 4.53%
19 | OC(COCC1COc2ccccc2O1)CN1CCN(c2ccc(F)cc2)CC1 (stereo not given) | -1.11%
20 | Cc1cc(=O)cc(C)n1-c1ccc(Cl)c(Cl)c1 | -2.09%

Row | SMILES | max response
21 | CC(=O)N1CC(=O)N(CC(=O)Nc2ccc(Br)cc2)C1=S | -5.45%
22 | CNc1nc(-c2ccccc2)cc(-c2ccccc2)n1 | -1.91%
23 | CC#CC[N+](C)(C)CCCCCC | 0.922%
24 | COc1ccc(CN(C)Cc2nc3cc(OC)c(OC)cc3c(=O)[nH]2)c(OC)c1 | -2.17%
25 | Cc1cc(OCCCC(=O)NCCN2C(=O)S/C(=C\c3cccnc3)C2=O)ccc1Cl | -1.74%
26 | COCC(=O)Nc1c(C(=O)N2CCCC2)oc2ccccc12 | 9.66%
27 | Cc1ccnc(NC(=O)c2ccco2)n1 | 10.2%
28 | CCn1cc(CN2CCC(n3nccc3NC(=O)CCCc3ccccc3)CC2)c(C)n1 | -2.15%
29 | O=S(=O)(Nc1cccc2cccnc12)c1cccc2cccnc12 | -4.18%
30 | Cc1ccccc1OCc1nnc(SCC(=O)N2c3ccccc3Sc3ccc(Cl)cc32)o1 | -2.04%
31 | CCCCOCCCNC(=O)c1ccccc1OCC | -1.45%
32 | COc1ccc(CNC(=O)CN(C(=O)c2csnn2)c2cnc3ccccc3c2)cc1 | -1.99%
33 | CN(C)S(=O)(=O)Oc1ccccc1C(=O)Nc1ccccc1Cl | -4.26%
34 | Cc1c(CN2CCCC(C(=O)c3cccc(Cl)c3)C2)c(=O)n(-c2ccccc2)n1C (stereo not given) | -3.35%
35 | Nc1nonc1-c1noc(-c2ccc(Br)o2)n1 | 1.8%
36 | [O-][n+]1onc2c1CCc1[nH]c(-c3ccccc3)nc1-2 | -2.38%
37 | O=S(=O)(O)c1nc2ccccc2n1Cc1ccc(Cl)cc1Cl | -2.23%
38 | CCCN(CCC)C(=O)C1c2ccccc2Oc2ccccc21 | 3.35%
39 | Cc1ccc(S(=O)(=O)NCc2cn3ccsc3n2)c(C)c1 | 2.86%
40 | O=C(Nc1ccc(S(=O)(=O)Nc2ncccn2)cc1)C12CC3CC(CC(C3)C1)C2 | 1.99%

Row | SMILES | max response
41 | Oc1ccccc1C1=NN(c2ccccc2)C(c2ccccc2)C1 (stereo not given) | 49.1% (active)
42 | CCOC(=O)C(=CNc1cccc(C)n1)C(=O)OCC | 11.4%
43 | Cc1cccc(CSc2nnc(Cn3c(=O)sc4ccccc43)n2C)c1 | -3.59%
44 | N/C(=N\OC(=O)CCc1ccccc1)c1ccc(Cl)cc1 | 24.7% (active)
45 | C[C@H](NC(=O)c1nc[nH]c1C(=O)NCC(=O)OC(C)(C)C)C(=O)OCc1ccccc1 | -0.808%
46 | COCCn1c(SCC(=O)Nc2ccccc2F)nc2c(c1=O)SCC2 | 8.88%
47 | COc1cccc(-c2noc(C3CCCN(C(=O)c4ccc(F)cc4)C3)n2)c1 (stereo not given) | 20.6% (active)
48 | Cc1cnc(CN(C)C(=O)CC2C(=O)NCCN2Cc2cccc(F)c2F)[nH]1 (stereo not given) | 3.11%
49 | COCc1cc(=O)n2[nH]c(C)c(-c3ccccc3)c2n1 | 1.24%
50 | COCCCNC(=S)N1CCCC(c2nc3cc(C)c(C)cc3[nH]2)C1 (stereo not given) | 13.5%
51 | O=S(=O)(NC1CCCCC1N1CCCCC1)c1ccc(Cl)cc1 (stereo not given) | -6.15%
52 | COc1ccc(CCNS(=O)(=O)c2cccc([N+](=O)[O-])c2)cc1 | 4.94%
53 | COc1ccc(/C=N/NC(=O)c2ccc3c(c2)OCCO3)c(OC)c1 | 56% (active)
54 | Cc1cccc(C(=O)c2cccc(C)c2)c1 | 0.416%
55 | Cn1c(N2CCOCC2)c(C=O)c2ccccc21 | -2.7%
56 | O=C(CNCCC1=CCCCC1)Nc1ccccc1N1CCCCCC1 | -4.26%
57 | CC(C)Cc1cc(C(=O)NCCc2ccccc2)no1 | 53.1% (active)
58 | O=C1Nc2ccc([N+](=O)[O-])cc2C1=Nc1cccc(CO)c1 | -2.88%
59 | CCc1ccc(-c2cc(C(=O)NN3CCN(C)CC3)c3ccccc3n2)cc1 | 21.6% (active)
60 | Fc1ccc(-c2csc(-c3ccc(C4SCCS4)cc3)n2)cc1F | 8.6%
